High-throughput results: PubChem, National Center for Advancing Translational Sciences (NCATS)
POLI inh: DNA polymerase iota (human) inhibition; Pol iota fluorescent replication assay, 10 min; Potency, µM (series often up to 115 µM), without a hit: at the top dose activity, negative = inhibition, usual class: inhibitors; hit rate 1% among 390,000; note: potency is the fitted concentration of half-maximal effect
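Fluorescent replication assay read twice, at 0 min and 10 min after adding 50 nM (final) substrate. Enzyme (10 nM) and compounds were first incubated 15 min at room temperature; enzyme-free buffer wells were negative controls.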
POLB inh: DNA polymerase beta (human) inhibition | hit rate 1.3% among 340,000 | P06746 | Potency, µM (doses to about 114 µM), inactives show at the highest dose activity change, negative = inhibition, actives largely listed as inhibitors | Pol beta primer extension/strand displacement, fluorescence kinetic | AID 485314; note: potency is the fitted concentration of half-maximal effect; % is set by controls: 0 for no effect and ±100 for the full control effect
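Values derive from four-parameter Hill fits of normalized kinetic data: reads at 0 and 10 min following addition of 50 nM substrate to 10 nM Pol beta preincubated 15 min with compound.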
Pol eta inh-1: DNA polymerase eta (human) inhibition; Q9Y253; recombinant Pol eta, fluorescent DNA replication assay; Potency, µM (top dose mostly 114 µM), inactives show at the highest dose activity change, negative = inhibition, actives largely listed as inhibitors; hit rate 1.2% among 390,000; note: potency is the fitted concentration of half-maximal effect; % is set by controls: 0 for no effect and ±100 for the full control effect
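Pol eta at 10 nM preincubated with compounds 15 min at room temperature; reaction started with fluorescent substrate (50 nM final) and read kinetically at 0 and 10 min.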
Pol kappa inh-1: blocks human DNA polymerase kappa activity; Q9UBT6; purified Pol kappa, fluorescent DNA synthesis assay, 10 min; Potency, µM (doses to about 107 µM), without a hit: at the highest dose activity, negative = inhibition, hits mostly inhibitors; hit rate 0.53% among 400,000; AID 588579; note: potency is the fitted concentration of half-maximal effect; % is set by controls: 0 for no effect and ±100 for the full control effect
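Fluorescent qHTS in 1536-well format: enzyme (10 nM) and compound sat 15 min at room temperature before 50 nM substrate (final) was added. Signal taken at 0 and 10 min; no-enzyme buffer wells were negative controls.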
FEN1 inhibitor: inhibitors of human flap endonuclease 1; P39748; Recombinant FEN1 flap cleavage, fluorescence, 15 min; Potency, µM (titrated, usually from 114 µM), inactives show at the top dose activity change, negative = inhibition, hits mostly inhibitors; hit rate 0.35% among 390,000; AID 588795; note: potency is the fitted concentration of half-maximal effect; % is set by controls: 0 for no effect and ±100 for the full control effect; nearly all actives have a fitted effect of over 65% in size
Target sequence (P39748 whole entry, looked up): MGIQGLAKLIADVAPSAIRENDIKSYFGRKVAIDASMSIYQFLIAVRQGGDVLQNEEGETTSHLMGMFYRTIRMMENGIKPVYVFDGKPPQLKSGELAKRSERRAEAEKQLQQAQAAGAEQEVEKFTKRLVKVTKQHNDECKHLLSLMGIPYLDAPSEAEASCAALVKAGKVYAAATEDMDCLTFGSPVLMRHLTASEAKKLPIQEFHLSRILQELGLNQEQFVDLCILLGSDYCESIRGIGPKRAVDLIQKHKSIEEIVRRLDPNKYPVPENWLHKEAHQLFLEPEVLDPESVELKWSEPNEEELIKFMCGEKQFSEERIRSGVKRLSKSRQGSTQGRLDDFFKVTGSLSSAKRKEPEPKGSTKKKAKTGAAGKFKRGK
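Enzyme 10 nM, 15 min RT preincubation with compound; start with substrate 50 nM final; reads at 0 and 15 min; qHTS titration, four-parameter Hill fit.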
WRN inhibitor: blocks human WRN helicase; Q14191; WRN helicase unwinding, fluorescent forked duplex, kinetic; Potency, µM (highest dose often 114 µM), for inactives: at the highest dose activity change, negative = inhibition, hits mostly inhibitors; hit rate 0.46% among 360,000; AID 651768; note: potency is the fitted concentration of half-maximal effect; % is set by controls: 0 for no effect and ±100 for the full control effect; nearly all actives have a fitted effect of over 55% in size
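Fluorescence dequenching readout, ex 525 nm/em 598 nm, kinetic mode: forked duplex DNA (100 nM final) with adjacent fluorophore and quencher unwound by WRN (20 nM final) with 2 mM ATP. Compound preincubation 15 min, room temperature.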
GALK inh confirm: galactokinase (human) inhibition, confirmation; shares compounds with Pol eta inh-1; hit rate 70% among 150; purified GALK, Kinase-Glo ATP depletion luminescence; AID 2015; Potency, µM (titrated, usually from 115 µM), for inactives: at the top dose activity, negative = inhibition, most hits filed as inhibitors
Target sequence (P51570 whole entry, looked up): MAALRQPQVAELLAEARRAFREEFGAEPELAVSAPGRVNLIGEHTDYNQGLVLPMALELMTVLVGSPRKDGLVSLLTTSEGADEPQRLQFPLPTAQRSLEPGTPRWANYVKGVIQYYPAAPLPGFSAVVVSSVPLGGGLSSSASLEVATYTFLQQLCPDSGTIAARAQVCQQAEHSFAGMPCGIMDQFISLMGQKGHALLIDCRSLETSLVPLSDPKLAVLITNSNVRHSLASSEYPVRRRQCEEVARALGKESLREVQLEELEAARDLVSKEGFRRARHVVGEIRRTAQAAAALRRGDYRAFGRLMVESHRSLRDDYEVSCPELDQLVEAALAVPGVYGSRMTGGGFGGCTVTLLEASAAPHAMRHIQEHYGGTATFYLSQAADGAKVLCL
GALK redox cs: redox cycling activity in phenol red-HRP assay | shares compounds with Pol eta inh-1 | Phenol red-HRP H2O2 redox cycling, absorbance 600 nm | Potency, µM (doses to about 115 µM), inactives show at the highest dose activity change, negative = H2O2 signal, usual class: inhibitors | hit rate 40% among 150
HEK293 viability: counter-screen for GALK inhibitors: HEK293 cell cytotoxicity. shares compounds with Pol eta inh-1. Potency, µM (top dose mostly 46.1 µM), inactives show at the highest dose activity change, negative = cytotoxicity, actives largely listed as inhibitors. hit rate 10% among 170. HEK-293 viability, ATP luminescence (CellTiter-Glo), 24/48 h; note: potency is the fitted concentration of half-maximal effect; % is set by controls: 0 for no effect and ±100 for the full control effect
Pol kappa inh-2: confirmation of human DNA polymerase kappa inhibitors | shares compounds with Pol eta inh-1 | purified Pol-kappa, fluorescent strand-displacement substrate | Potency, µM, most hits filed as inhibitors | hit rate 76% among 920 | AID 720501; note: potency is the fitted concentration of half-maximal effect
Pol eta inh-2: Pol eta (human) inhibition, cherry-pick confirmation; shares compounds with Pol eta inh-1; hit rate 64% among 2,600; Pol eta primer extension, TAMRA/BHQ fluorescence, 10 min; Potency, µM, hits mostly inhibitors; note: potency is the fitted concentration of half-maximal effect
* marks the source's active call; other numbers are inactive results; ? = inconclusive; . = no result shown; [ ] = dose if it differs, or a comment. The list is not random: actives were taken first. Their share in the collection is about 2.4%. Calls come from the whole dose curve; as a rule, active = well fitted curve in the direction sought with a large enough effect; inconclusive = small, poorly fitted or top-dose-only effect, or another doubt; inactive = no such curve, though single readings can be large; an effect the other way counts as inactive or inconclusive.

SMILES	POLI inh	POLB inh	Pol eta inh-1	Pol kappa inh-1	FEN1 inhibitor	WRN inhibitor	Pol eta inh-2	others
Cc1ccc(OCCC(=O)O)cc1	?	-1%	56µM*	?	-7%	2%	?
Cc1ccc(C(=O)NNC(=O)c2ccc3ccccc3c2)cc1	59%	.	-10%	-16%	-2%	-10%	.
COc1ccc(CNC(=O)Cn2ncn3c(cc4ccccc43)c2=O)cc1	50%	32%	-2%	-4%	12%	-7%	.
CC[C@H](C)/C=C(C)/C=C/C1=CC2=CC(=O)[C@]3(C)OC(=O)[C@@H](C(C)=O)[C@@H]3C2=CO1	22µM*	35µM*	25µM*	79µM*	-18%	-24%	?
C=C(CC[C@@H](C)[C@H]1CCC2[C@]1(C)CC[C@]13C[C@@]14CCC(OC(=O)/C=C/c1ccc(O)c(OC)c1)C(C)(C)[C@@H]4CC[C@@]23C)C(C)C (stereo partly drawn)	.	.	.	-6%[19.4 µM]	.	.	.
Cc1ccc(C(=O)n2nc(-c3ccco3)nc2N)cc1	-28%	13%	-6%	-22%	-2%	-20%	.
Cc1cc2c(c(C)c1Cl)C(c1ccc3c(c1)OCO3)CC(O)(c1ccccc1)O2 (stereo not drawn)	-16%	.	.	-10%	-6%	.	.
Cc1ccc(NC(=O)N/C=C/c2ccco2)cc1C	40µM*	25µM*	28µM*	79µM*	-3%	-32%[57.1 µM]	?
O=C(O)CNc1ccccc1C(=O)O	?	-80%	20µM*	-66%	8%	-4%[11.6 µM]	60*
CN(C)c1ccc(/C=C(\C#N)c2nc(-c3ccc(Cl)c(Cl)c3)cs2)cc1	25%	0%	-16%	2%	-2%	.	.
O=C(Cc1ccc(Br)cc1)N/N=C/c1ccc(-c2cccc(C(=O)O)c2)o1	23%	?	22µM*	?	-2%	-13%[11.6 µM]	30*
C[N+]1(CC(=O)c2ccccc2)CCc2ccccc2C1 (stereo not drawn)	-14%	.	.	-4%	19%	.	.
CC(C)c1ccc(OCc2ccc(C(=O)O)o2)cc1	?	10µM*	22µM*	-15%	-7%	-9%	?	Pol kappa inh-2=42*
CC(=O)NS(=O)(=O)c1ccc(NC(=O)/C=C/c2ccc(C)o2)cc1	?	-16%	22µM*	?	-6%	-18%[11.6 µM]	43*
O=c1[nH]c(/C=C/c2ccc([N+](=O)[O-])cc2)c([N+](=O)[O-])c(=O)[nH]1	?	-3%	45µM*	-4%	-18%	-25%	?	GALK inh confirm=38µM*;GALK redox cs=-2%;HEK293 viability=6%
CC(C)[C@H](/C=C/C[Si](C)(C)C)[C@H](C)C(O)/C=C/CCCOC(=O)C(C)(C)C (stereo partly drawn)	-23%	.	.	-6%	-19%	.	.
COc1cc(/C=N/NC(=O)c2cc(-c3c(C)nn(-c4ccccc4)c3C)n[nH]2)ccc1O	3.2µM*	?	20µM*	?	-10%	?	54*
CCOC(=O)c1nn(-c2ccc(F)cc2)c(C)c1C(C)=O	1%	28%	-4%	-6%	-2%	-1%	.
CCCN(CCC)C(=O)Cn1c(=O)n(-c2cccc(OC)c2)c(=O)c2c3c(sc21)CCCC3	22%	9%	-13%	6%	2%	.	.
O=c1c(C(c2ccc(Br)cc2)c2c(O)nc3n(c2=O)CCS3)c(O)nc2n1CCS2	-2%	-11%	-16%	-5%	3%	?	.
COP(=O)(OC)c1ccc(NCc2cc(O)ccc2O)cc1	10µM*	.	10µM*	?	79µM*	56µM*	48*
CCc1cccc(NC(=O)C(CC)n2nc(C)c3sc4ccccc4c3c2=O)c1 (stereo not drawn)	12%	-2%	-8%	-4%	10%	.	.
COc1cc(NC(=O)c2ccc3c(SCC(=O)O)c4c(nc3c2)CCC4)cc(OC)c1OC	?	-4%	18µM*	?	2%	-17%[11.6 µM]	54*
Cc1ccc2c(c1)c1c3n2CCN(C(=O)CN2CCN(C)CC2)C3CCC1 (stereo not drawn)	13%	20%	8%	-18%	-2%	0%	.
COc1cccc(OCc2nnc(SCC(=O)NCc3ccco3)n2C)c1	2%	-10%	-2%	-14%	-10%	-10%	.
SMILES	POLI inh	POLB inh	Pol eta inh-1	Pol kappa inh-1	FEN1 inhibitor	WRN inhibitor	Pol eta inh-2	others
CCCOc1ccc(Cc2nn3c(=O)/c(=C/c4ccco4)sc3nc2=O)cc1	6.3µM*	25µM*	25µM*	8.9µM*	?	56µM*	?
O=C1C=CC(=O)N1CCCCCCCCCCN1C(=O)C=CC1=O	?	.	35µM*	-27%	11%	3.2µM*	.	Pol kappa inh-2=?
Cc1cccc(-n2c3nc(=O)[nH]c(=O)c-3cc3cc([N+](=O)[O-])ccc32)c1	?	29%	20µM*	-11%	?	-35%	48*
Cc1cc(C)cc(NS(=O)(=O)c2ccc3[nH]cc(C(=O)N4CCc5ccccc54)c(=O)c3c2)c1	?	1%	?	-2%	0%	-10%	.
COc1cc(CC(=O)OCC(=O)NCc2ccco2)cc(OC)c1OC	?	.	50µM*	-26%	4%	-5%[11.6 µM]	?
COCCC(=O)N1CCc2c([nH]c3ccccc23)C1C(C)(C)C (stereo not drawn)	29%	-11%	-5%	7%	-3%	3%	.
CCN(CC)c1ccc(/C=C2\SC(N)=NC2=O)cc1	16%	5%	-14%	-4%	15%	6%	.
O=C(O)CCCN1C(=O)/C(=C\C(Cl)=C\c2ccccc2)SC1=S	?	?	10µM*	?	?	?	24*	Pol kappa inh-2=38*
NCC(=O)c1c[nH]c2ccccc12	?	.	.	-23%	0%	.	.
O=C(Nc1cccc(Cl)c1)c1ccc2nc(CCc3ccccc3)oc2c1	-4%	8%	-9%	-7%[60.1 µM]	-1%	.	.
